Experimental data: the supplement of paper PMC10849652
The full data set covers some 8,800 targets. This sample favours those with a hit. About 0.5% of all pairs of compound and target were hits.

compound: C1CCN(C1)C(=O)NC2=CC=CC(=C2)NC3=NC=C(C(=N3)NCCC4=CN=CN4)Br; test: log2 fold change, soluble protein after heating vs DMSO (PISA); higher = thermal stabilisation; K562 lysate, 10 uM; active = over 0.2 and 3.5 SD of the protein, either way, in both replicates (recomputed)
Outline: (§1)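 Following dounce homogenisation of K562 pellets in PBS pH 7.4 with 1 mM MgCl2, crude extract at 1 mg/mL protein was incubated for 30 min with 10 μM compound. Aliquots were then heated for 3 min over 48°C-58°C and pooled, NP-40 was added to 0.5% at 4°C, and soluble protein was recovered as the supernatant at 21,000xg for 90 min. Channel-sum-equalised TMTpro 16plex LC-MS/MS quantified this protein. Each value, from duplicates, is a log-two fold change in thermal stability relative to solvent controls.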

Sequence of UniProt Q15776 (Q15776 whole entry, looked up): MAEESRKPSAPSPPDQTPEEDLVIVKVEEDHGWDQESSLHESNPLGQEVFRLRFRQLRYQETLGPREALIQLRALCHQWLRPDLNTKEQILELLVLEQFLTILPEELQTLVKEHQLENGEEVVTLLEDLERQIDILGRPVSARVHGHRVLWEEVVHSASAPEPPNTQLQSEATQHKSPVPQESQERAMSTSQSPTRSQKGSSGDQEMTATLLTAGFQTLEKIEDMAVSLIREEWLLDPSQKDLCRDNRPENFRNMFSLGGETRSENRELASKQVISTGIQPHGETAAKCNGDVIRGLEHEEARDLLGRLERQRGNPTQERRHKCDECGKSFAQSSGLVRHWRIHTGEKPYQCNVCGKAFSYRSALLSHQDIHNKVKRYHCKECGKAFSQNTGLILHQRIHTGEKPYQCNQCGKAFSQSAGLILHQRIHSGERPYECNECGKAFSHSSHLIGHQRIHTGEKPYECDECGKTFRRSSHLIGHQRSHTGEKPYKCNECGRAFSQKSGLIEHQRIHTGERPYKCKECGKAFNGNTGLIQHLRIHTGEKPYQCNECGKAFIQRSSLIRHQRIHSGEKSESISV
Sequence of UniProt Q5VUA4 (Q5VUA4 whole entry, looked up): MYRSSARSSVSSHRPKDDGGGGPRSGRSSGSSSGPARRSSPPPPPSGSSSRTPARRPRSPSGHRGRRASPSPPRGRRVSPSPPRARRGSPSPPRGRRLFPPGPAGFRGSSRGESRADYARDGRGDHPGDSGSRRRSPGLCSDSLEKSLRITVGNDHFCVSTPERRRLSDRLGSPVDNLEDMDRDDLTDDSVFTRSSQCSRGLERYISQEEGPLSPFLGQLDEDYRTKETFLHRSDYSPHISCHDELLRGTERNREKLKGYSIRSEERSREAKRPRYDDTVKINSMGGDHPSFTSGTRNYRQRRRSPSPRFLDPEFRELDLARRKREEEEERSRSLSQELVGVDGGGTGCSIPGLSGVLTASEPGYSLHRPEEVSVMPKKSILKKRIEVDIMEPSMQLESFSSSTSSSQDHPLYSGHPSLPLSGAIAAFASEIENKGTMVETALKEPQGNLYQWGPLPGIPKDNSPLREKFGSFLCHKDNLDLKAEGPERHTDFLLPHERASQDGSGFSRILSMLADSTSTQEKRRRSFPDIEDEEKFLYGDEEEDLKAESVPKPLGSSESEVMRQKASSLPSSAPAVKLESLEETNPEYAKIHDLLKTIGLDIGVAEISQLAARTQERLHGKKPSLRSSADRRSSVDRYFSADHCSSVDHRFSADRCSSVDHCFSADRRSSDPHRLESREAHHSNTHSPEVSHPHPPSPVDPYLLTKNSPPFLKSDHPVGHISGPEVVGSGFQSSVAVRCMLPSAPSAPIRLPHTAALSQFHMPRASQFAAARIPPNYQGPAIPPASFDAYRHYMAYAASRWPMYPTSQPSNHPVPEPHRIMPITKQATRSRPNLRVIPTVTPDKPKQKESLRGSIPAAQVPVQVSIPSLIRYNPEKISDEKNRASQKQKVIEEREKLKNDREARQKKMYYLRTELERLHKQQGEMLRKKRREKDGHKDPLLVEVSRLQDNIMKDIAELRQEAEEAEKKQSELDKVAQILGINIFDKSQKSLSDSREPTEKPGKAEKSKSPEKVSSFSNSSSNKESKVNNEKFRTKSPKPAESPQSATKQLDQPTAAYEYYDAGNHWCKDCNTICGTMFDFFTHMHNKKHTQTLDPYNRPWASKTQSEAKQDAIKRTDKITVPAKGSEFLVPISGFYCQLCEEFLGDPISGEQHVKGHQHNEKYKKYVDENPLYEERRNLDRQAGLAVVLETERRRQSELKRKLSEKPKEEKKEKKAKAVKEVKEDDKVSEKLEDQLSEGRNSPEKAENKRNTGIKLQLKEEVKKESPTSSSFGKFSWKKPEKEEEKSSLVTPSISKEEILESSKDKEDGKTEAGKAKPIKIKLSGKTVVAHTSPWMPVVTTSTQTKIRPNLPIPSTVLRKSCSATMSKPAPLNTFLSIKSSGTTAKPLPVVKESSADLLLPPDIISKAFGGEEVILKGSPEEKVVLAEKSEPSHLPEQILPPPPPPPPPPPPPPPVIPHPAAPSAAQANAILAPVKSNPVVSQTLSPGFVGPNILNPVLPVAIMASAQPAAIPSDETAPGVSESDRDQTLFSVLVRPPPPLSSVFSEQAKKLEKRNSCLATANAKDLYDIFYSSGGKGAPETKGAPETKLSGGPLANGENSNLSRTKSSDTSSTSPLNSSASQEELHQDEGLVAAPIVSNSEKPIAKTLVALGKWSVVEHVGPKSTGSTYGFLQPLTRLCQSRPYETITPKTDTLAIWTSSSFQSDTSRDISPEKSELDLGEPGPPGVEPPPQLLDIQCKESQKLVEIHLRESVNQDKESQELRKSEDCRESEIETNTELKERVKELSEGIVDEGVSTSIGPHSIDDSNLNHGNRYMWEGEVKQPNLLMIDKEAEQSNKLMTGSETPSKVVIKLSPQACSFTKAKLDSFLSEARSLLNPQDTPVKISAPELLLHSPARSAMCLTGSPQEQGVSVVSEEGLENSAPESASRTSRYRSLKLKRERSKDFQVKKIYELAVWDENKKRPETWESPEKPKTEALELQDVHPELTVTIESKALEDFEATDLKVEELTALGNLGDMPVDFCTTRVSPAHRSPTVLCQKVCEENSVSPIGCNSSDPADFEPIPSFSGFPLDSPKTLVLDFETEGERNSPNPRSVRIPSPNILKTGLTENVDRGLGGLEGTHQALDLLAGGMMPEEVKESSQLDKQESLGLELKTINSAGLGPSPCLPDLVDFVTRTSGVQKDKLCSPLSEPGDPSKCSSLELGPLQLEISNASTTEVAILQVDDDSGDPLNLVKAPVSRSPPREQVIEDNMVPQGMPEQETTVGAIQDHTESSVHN
Sequence of UniProt Q9H6S0 (Q9H6S0 whole entry, looked up): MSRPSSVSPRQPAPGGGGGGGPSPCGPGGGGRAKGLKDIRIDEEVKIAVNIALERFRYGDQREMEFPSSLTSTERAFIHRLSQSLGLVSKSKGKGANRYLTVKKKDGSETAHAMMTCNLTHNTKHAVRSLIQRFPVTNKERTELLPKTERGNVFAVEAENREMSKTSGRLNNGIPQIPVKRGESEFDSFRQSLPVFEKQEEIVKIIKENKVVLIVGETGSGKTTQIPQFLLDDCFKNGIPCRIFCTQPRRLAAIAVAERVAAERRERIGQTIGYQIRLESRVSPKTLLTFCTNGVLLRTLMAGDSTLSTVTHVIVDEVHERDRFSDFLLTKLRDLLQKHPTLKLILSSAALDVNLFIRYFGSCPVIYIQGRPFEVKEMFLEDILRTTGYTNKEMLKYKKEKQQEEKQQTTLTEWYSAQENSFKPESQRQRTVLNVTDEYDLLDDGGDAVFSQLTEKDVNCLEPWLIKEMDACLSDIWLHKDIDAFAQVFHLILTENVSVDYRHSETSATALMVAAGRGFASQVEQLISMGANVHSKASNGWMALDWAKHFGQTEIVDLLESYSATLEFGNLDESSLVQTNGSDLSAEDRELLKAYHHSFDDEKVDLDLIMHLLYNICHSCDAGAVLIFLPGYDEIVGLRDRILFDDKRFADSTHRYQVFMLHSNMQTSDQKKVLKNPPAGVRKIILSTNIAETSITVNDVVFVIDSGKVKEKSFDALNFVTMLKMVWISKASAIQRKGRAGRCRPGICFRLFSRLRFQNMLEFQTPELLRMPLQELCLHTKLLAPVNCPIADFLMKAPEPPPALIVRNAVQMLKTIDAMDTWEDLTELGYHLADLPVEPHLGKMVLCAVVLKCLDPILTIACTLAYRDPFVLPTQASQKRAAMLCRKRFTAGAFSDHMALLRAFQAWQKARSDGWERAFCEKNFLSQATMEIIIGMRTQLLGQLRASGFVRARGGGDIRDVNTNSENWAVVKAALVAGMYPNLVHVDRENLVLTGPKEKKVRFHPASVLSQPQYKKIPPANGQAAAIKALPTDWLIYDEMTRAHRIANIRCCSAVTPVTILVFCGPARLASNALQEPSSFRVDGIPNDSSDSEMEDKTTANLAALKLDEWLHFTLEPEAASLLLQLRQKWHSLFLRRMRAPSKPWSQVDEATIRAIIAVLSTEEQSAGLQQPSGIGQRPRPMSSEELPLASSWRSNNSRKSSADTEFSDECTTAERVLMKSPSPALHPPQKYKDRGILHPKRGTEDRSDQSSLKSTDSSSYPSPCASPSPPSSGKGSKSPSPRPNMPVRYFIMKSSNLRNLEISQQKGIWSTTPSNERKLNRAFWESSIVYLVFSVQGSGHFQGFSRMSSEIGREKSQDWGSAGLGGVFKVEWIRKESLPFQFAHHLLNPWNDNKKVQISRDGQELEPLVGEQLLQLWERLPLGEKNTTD
Sequence of UniProt Q9UL40 (Q9UL40 whole entry, looked up): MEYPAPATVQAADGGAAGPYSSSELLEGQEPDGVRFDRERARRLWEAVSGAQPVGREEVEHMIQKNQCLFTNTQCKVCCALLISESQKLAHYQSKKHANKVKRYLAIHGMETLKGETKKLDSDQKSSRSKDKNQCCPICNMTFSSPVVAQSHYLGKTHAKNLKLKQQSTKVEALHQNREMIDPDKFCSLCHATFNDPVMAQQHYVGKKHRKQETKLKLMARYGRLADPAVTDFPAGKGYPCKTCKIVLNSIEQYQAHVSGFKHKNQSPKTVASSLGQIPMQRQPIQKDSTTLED
Sequence of UniProt Q9Y484 (Q9Y484 whole entry, looked up): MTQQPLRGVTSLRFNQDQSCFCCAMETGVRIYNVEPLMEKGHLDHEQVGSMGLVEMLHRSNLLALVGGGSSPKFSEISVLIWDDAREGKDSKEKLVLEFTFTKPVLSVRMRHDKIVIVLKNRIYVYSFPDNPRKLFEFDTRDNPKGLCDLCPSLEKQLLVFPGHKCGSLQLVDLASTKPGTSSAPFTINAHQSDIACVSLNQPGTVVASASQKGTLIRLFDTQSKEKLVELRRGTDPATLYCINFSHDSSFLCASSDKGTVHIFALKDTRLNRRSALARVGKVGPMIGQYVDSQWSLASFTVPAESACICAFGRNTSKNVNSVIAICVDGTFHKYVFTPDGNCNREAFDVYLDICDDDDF

log2 fold change, inactive:
UNKL (UniProt E9PDK2) 0.155, ZNF346 (UniProt Q9UL40) 0.016, VASN (UniProt Q6EMK4) -0.277, WRB (UniProt O00258) 0.051, USP22 (UniProt Q9UPT9) -0.021, UTRN isoform 2 (UniProt P46939) 0.135, WAS (UniProt P42768) 0.007, USP48 isoform 8 (UniProt Q86UV5) 0, USP48 (UniProt Q86UV5) -0.033, WDR36 (UniProt Q8NI36) 0.014, VPS72 (UniProt Q15906) 0.024, ZNF318 (UniProt Q5VUA4) 0.023, ZSCAN21 (UniProt Q9Y5A6) -0.022, WDR45 isoform 2 (UniProt Q9Y484) 0.041, YTHDC2 (UniProt Q9H6S0) -0.019, ZKSCAN8 (UniProt Q15776) 0.031, ZDHHC17 (UniProt Q8IUH5) -0.066, WIPI1 (UniProt Q5MNZ9) 0.035, YBEY (UniProt P58557) -0.011, USP16 (UniProt Q9Y5T5) -0.028, ULK3 isoform 4 (UniProt Q6PHR2) 0.179

compound: C1CN(CCC1(CC2=CC=C(C=C2)Cl)N)C3=NC=NC4=C3C=CN4; test: as above
Outline: as §1

log2 fold change, inactive:
UNKL (UniProt E9PDK2) 0.156, ZNF346 (UniProt Q9UL40) -0.002, VASN (UniProt Q6EMK4) -0.01, WRB (UniProt O00258) -0.064, USP22 (UniProt Q9UPT9) 0.004, UTRN isoform 2 (UniProt P46939) 0.171, WAS (UniProt P42768) 0.026, USP48 isoform 8 (UniProt Q86UV5) 0.018, USP48 (UniProt Q86UV5) 0.013, WDR36 (UniProt Q8NI36) 0.004, VPS72 (UniProt Q15906) 0.059, ZNF318 (UniProt Q5VUA4) 0.004, ZSCAN21 (UniProt Q9Y5A6) 0.037, WDR45 isoform 2 (UniProt Q9Y484) -0.005, YTHDC2 (UniProt Q9H6S0) 0.029, ZKSCAN8 (UniProt Q15776) 0.006, ZDHHC17 (UniProt Q8IUH5) -0.027, WIPI1 (UniProt Q5MNZ9) -0.013, YBEY (UniProt P58557) 0.111, USP16 (UniProt Q9Y5T5) -0.005, ULK3 isoform 4 (UniProt Q6PHR2) 0.01

compound: C1COCCN1CCN2C3=CC=CC=C3N=C2NC(=O)C4=CC(=CC=C4)[N+](=O)[O-] [IRAK-1-4 Inhibitor I]; test: as above
Outline: as §1

log2 fold change, inactive:
ZNF346 (UniProt Q9UL40) 0.015, VASN (UniProt Q6EMK4) 0.222, URGCP (UniProt Q8TCY9) 0.022, WRB (UniProt O00258) 0.101, USP22 (UniProt Q9UPT9) -0.005, WAC isoform 5 (UniProt Q9BTA9) 0.018, ZBTB40 (UniProt Q9NUA8) -0.048, USP48 isoform 8 (UniProt Q86UV5) -0.014, ZNF281 (UniProt Q9Y2X9) 0.069, USP48 (UniProt Q86UV5) -0.026, WDR36 (UniProt Q8NI36) -0.049, ZNF845 (UniProt Q96IR2) -0.044, ZYG11A (UniProt Q6WRX3) -0.004, VPS72 (UniProt Q15906) -0.008, ZNF318 (UniProt Q5VUA4) 0.012, WDR45 isoform 2 (UniProt Q9Y484) -0.012, YTHDC2 (UniProt Q9H6S0) 0.002, ZKSCAN8 (UniProt Q15776) 0.077, ZDHHC17 (UniProt Q8IUH5) 0.205, WIPI1 (UniProt Q5MNZ9) -0.007, USP16 (UniProt Q9Y5T5) -0.033, WSB1 (UniProt Q9Y6I7) -0.093
